Screen size: about 55,000 compounds; about 530 (0.96%) were called active. Entries that show only a call come without a potency. Inconclusive results (about 7%) are left out. Calls come from the whole dose curve; as a rule, active = well fitted cell-killing curve with a large enough effect; inconclusive = small, poorly fitted or top-dose-only effect; inactive = no such curve, though single readings can be large or run the other way. The sample as a whole holds a higher share of actives than the screen did.
assay: qHTS Screen for Compounds that Selectively Target Cancer Cells with p53 Mutations: Cytotoxicity of p53 Null Cells at the Nonpermissive Temperature; conditions: H1299 p53-null (neo) cells, 39C, ATPlite viability, 24 h; series mostly up to 46.1 µM; note: nearly all actives have a fitted effect of over 50% in size
Method in brief: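 Cells seeded at 600/well, 37C overnight. Compound added (up to 46 uM), plates shifted to 39C for 24 hr. ATPlite added, luminescence read after 20 min at room temperature.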
Potency is the fitted concentration of half-maximal effect.

| Structure (SMILES) | Potency | activity, negative = cell killing |
| --- | --- | --- |
| Cc1c(NC(=O)Cc2ccccc2)cccc1-c1nc2cccnc2s1 | inactive | – |
| O=C(NCc1ccccc1)c1cccc(NC(=O)N2CCSc3ncccc32)c1 | inactive | – |
| Cc1ccn2c(Nc3ccc4c(c3)OCCO4)c(-c3ccc(C)s3)nc2c1 | 10 µM (active) | – |
| Cc1c(NC(=O)c2cc(-c3ccc(Br)cc3)on2)c(=O)n(-c2ccccc2)n1C | inactive | – |
| Cc1nn2c(=O)cc(COC(=O)c3cccc(NC(=O)COc4ccccc4Cl)c3)nc2s1 | 6.31 µM (active) | – |
| COc1ccc(-c2csc(NC(=O)COC(=O)Cc3ccc(Cl)cc3Cl)n2)cc1 | inactive | – |
| CCOc1ccc(NC(=O)Cn2cc(C(=O)c3ccc(C)cc3)c(=O)c3cc4c(cc32)OCCO4)cc1 | inactive | – |
| O=C(COC(=O)c1cc2c(s1)CCCC2)NCc1ccccc1Cl | inactive | – |
| CNc1ccc(NC(C)=O)cc1[N+](=O)[O-] | – | -11.3% [at 1.84 µM] (inactive) |
| O=C(CSc1nc2c(c(=O)[nH]1)CN(Cc1ccc(F)cc1)CC2)Nc1ccccc1Cl | inactive | – |
| Cc1[nH]c2ccccc2c1/C=N/NC(=O)CNC(=O)c1ccc2c(c1)OCO2 | – | 2.07% [at 1.84 µM] (inactive) |
| Cc1ccc(Nc2c(-c3ccc(C)s3)nc3ccccn23)cc1 | inactive | – |
| COc1ccc2c(c1)c(N1CCCC1=O)c(C(=O)Nc1ccccc1C(F)(F)F)n2C | inactive | – |
| CCCCCCCCC(=O)NCCOc1ccccc1 | inactive | – |
| COc1ccc(NC(=O)CC2C(=O)OCC3CCCCN32)cc1Cl (stereo not given) | – | 14% [at 1.84 µM] (inactive) |
| O=C(Cn1ncc2c3ccccc3n(Cc3ccccc3)c2c1=O)NC1CCCCCC1 | inactive | – |
| Cc1ccc(S(=O)(=O)c2cn(Cc3ccccc3)c3cc(N4CCCC4)c(F)cc3c2=O)c(C)c1 | inactive | – |
| COc1cc(C(=O)NCCc2csc3nc(-c4ccccc4C)nn23)cc(OC)c1OC | inactive | – |
| COc1ccc(-c2c3c(=O)n(C)c(=O)n(C)c3c3c(C)nc4ccccc4n23)cc1 | inactive | – |
| CCOc1ccc(NC(=O)CN2CCN(CC(=O)Nc3ccc(OC)cc3)CC2)cc1 | inactive | – |
| Cc1noc(COc2ccccc2OCc2onc(C)c2Cl)c1Cl | inactive | – |
| COc1ccc(NC(=O)c2cc3cc(C)ccc3n2C)cc1 | inactive | – |
| COc1ccc(CNC(=O)c2ccc3c(O)c(S(=O)(=O)c4ccccc4)c(=O)[nH]c3c2)cc1 | inactive | – |
| COc1ccc(OC)c(-c2nc(C(N)=O)c3c(n2)n(-c2ccc4c(c2)OCO4)c(=O)n3C)c1 | inactive | – |
| O=C(N/N=C/c1cccc([N+](=O)[O-])c1)C1CC(=O)N(c2ccc(Br)cc2)C1 (stereo not given) | inactive | – |

| Structure (SMILES) | Potency | activity, negative = cell killing |
| --- | --- | --- |
| Cc1cccc2nc(-c3ccc(Cl)s3)c(Nc3ccc4c(c3)OCCO4)n12 | inactive | – |
| CN(Cc1ccccc1)C(=O)COC(=O)c1ccccc1Nc1ccccc1 | – | -8.55% [at 1.84 µM] (inactive) |
| O=C(CSc1ccc(C(F)(F)F)cc1[N+](=O)[O-])NCCOc1ccccc1 | inactive | – |
| Cc1cccc(-n2c(=O)c3c(c4cc(C)ccc4n3C)n(CC(=O)Nc3ccccc3Cl)c2=O)c1 | inactive | – |
| CCC(C(=O)Nc1cccc(-c2nc3cccnc3s2)c1C)c1ccccc1 (stereo not given) | inactive | – |
| COc1cc(C(=O)N2CCN(c3ccc(Nc4ccc(C)cc4)nn3)CC2)cc(OC)c1OC | inactive | – |
| COc1ccc(-c2cc(C(=O)Nc3sc4c(c3C(N)=O)CCCC4)no2)cc1 | inactive | – |
| Cc1c(Cl)cccc1NC(=O)c1noc2c1CCCC2 | inactive | – |
| Cc1cccc(NC(=O)CSc2ncc(-c3ccccc3)[nH]2)c1C | inactive | – |
| CCc1ccc(CNC(=O)c2cc3cc4ccc(OC)cc4nc3o2)cc1 | inactive | – |
| Cc1ccc(CCNC(=O)c2ccc(CS(=O)(=O)Cc3cccc(C)c3)o2)cc1 | inactive | – |
| COc1ccc(Cl)cc1NC(=O)CNc1ccccc1F | – | 28.8% [at 1.84 µM] (inactive) |
| Cc1ccc(NC(=O)CN2C(=O)CC(C)Sc3ccccc32)c(C)c1 (stereo not given) | inactive | – |
| Cc1cc(C)c(/C=C/c2onc(C)c2S(=O)(=O)N2CCC(C(=O)Nc3ccc(Cl)cc3C)CC2)c(C)c1 | inactive | – |
| CCOc1ccc(NC(=O)CN(Cc2ccccc2)S(=O)(=O)c2ccc(Cl)cc2)cc1 | inactive | – |
| COc1ccc(-c2cc3ccc(OCc4nn[nH]n4)cc3oc2=O)cc1 | 10 µM (active) | – |
| CC(C)NC(=S)N1CCN(C(c2ccccc2)c2ccccc2)CC1 | – | 2.42% [at 1.84 µM] (inactive) |
| O=c1n(Cc2cccc(C(F)(F)F)c2)c2ccccc2c2nc(-c3ccccc3)nn12 | inactive | – |
| COCCN(Cc1ccco1)C(=O)Cn1ncc2c([nH]c3ccccc32)c1=O | inactive | – |
| CCOc1ccc(N(Cc2ccccc2)C(=O)c2nc(SCC)ncc2Cl)cc1 | inactive | – |
| Cc1cc2n(n1)C(c1cc(C(C)(C)C)c(O)cc1O)Nc1ccccc1-2 (stereo not given) | inactive | – |
| CCc1nnc(SCc2nc(-c3cccc(C)c3)oc2C)c2cc3sc(C)cc3n12 | inactive | – |
| O=C(CNS(=O)(=O)c1cccs1)N1CCN(c2ccccc2Cl)CC1 | inactive | – |
| Cc1cc(C)cc(NC(=O)CSc2nc(=O)n(CCN3CCOCC3)c3c2CCC3)c1 | inactive | – |
| CCN(C(=O)Cn1c(=O)nc(-c2ccccc2)c2cc(Cl)ccc21)c1cccc(C)c1 | 12.6 µM (active) | – |

| Structure (SMILES) | Potency | activity, negative = cell killing |
| --- | --- | --- |
| CCc1nnc(SCC(=O)Nc2cc(OC)ccc2OC)nc1CC | inactive | – |
| O=C(CN1C(=O)CCn2nc(-c3ccccc3)cc21)NCc1ccccc1 | inactive | – |
| Cc1cc(C)cc(-n2c(SCC(=O)NCC3CCCO3)nc3c([nH]c4ccccc43)c2=O)c1 (stereo not given) | inactive | – |
| Cc1ccc(C(=O)Nc2ccc3[nH]c(=O)c(=O)[nH]c3c2)cc1 | inactive | – |
| COc1cc(Cl)c(C)cc1NC(=O)COC(=O)c1cc(SC)ccc1Cl | inactive | – |
| Clc1ccc(-n2nnnc2-c2cnc(-c3ccccn3)nc2-c2cccs2)cc1 | inactive | – |
| CCOc1ccc(CNC(=O)C2CCN(c3nnc(-n4cccc4CNc4ccc(C)cc4)s3)CC2)cc1OC | inactive | – |
| CC1CCc2noc(NC(=O)c3ccc([N+](=O)[O-])cc3)c2C1 (stereo not given) | inactive | – |
| COc1ccccc1Nc1c2c(nc3ccc(NC(=O)/C=C/c4cc(OC)c(OC)c(OC)c4)cc13)CCCC2 | 10 µM (active) | – |
| Cc1nc2sc(C)c(C)n2c(=O)c1S(=O)(=O)NCCc1ccc(Cl)cc1 | inactive | – |
| C=CCn1c(SCC(N)=O)nnc1-c1cc2c(s1)CCC(CC)C2 (stereo not given) | inactive | – |
| Cc1ccc(CN(C(=O)COc2ccc(Cl)cc2C)C2CCS(=O)(=O)C2)o1 (stereo not given) | inactive | – |
| Cc1ccc(S(=O)(=O)N2CCN(CC(=O)N/N=C/c3cc([N+](=O)[O-])ccc3Cl)CC2)cc1 | inactive | – |
| CCOc1ccc(C(=O)/C=C/c2cn(CC(O)CN3CCCCCC3)c3ccccc23)cc1 (stereo not given) | 12.6 µM (active) | – |
| Cc1ccc(Cl)cc1N1CCN(C(=O)CN2C(=O)COc3ccc(S(=O)(=O)N4CCOCC4)cc32)CC1 | inactive | – |
| Cc1ccccc1CNC(=O)CSc1nnc(C)c2c(C)n(-c3ccccc3)nc12 | inactive | – |
| O=C(NCCc1ccc(Cl)cc1)c1ccc2nc(CCc3ccccc3)oc2c1 | inactive | – |
| CCn1c2ccccc2c2nnc(N3CCN(c4cc(C)ccc4C)CC3)nc21 | inactive | – |
| COc1ccc(OC)c(NC(=O)CSC2=Nc3ccccc3C3=NC(CC(=O)NCCc4ccccc4)C(=O)N23)c1 (stereo not given) | inactive | – |
| Cc1ccc(-c2cc(N)on2)cc1 | – | 9.86% [at 1.84 µM] (inactive) |
| COc1ccc(C(=O)Nc2onc3c2CCCC3)cc1 | 7.94 µM (active) | – |
| Cc1ccc(Nc2nnc(-c3ccc(C)c(S(=O)(=O)N4CCCCC4)c3)c3ccccc23)cc1 | inactive | – |
| Cc1ccc(CSc2nc3cccnc3n2Cc2ccc(C(=O)NC3CC3)cc2)cc1 | 3.16 µM (active) | – |
| Nc1nnc(SCC(=O)Nc2ccc3nc(SCC(=O)Nc4ccccc4)sc3c2)s1 | inactive | – |
| CCOc1ccc(-c2nonc2NC(=O)c2oc3ccc(CC)cc3c2C)cc1 | inactive | – |

— PubChem BioAssay AID904 (National Center for Advancing Translational Sciences (NCATS), 2007)
